The values below come from PubChem BioAssay (NCI).

About 83,000 compounds went through this panel and 20% of them were active in at least one assay; those are over-represented in the sample as a whole.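 Interpretation: 100, growth as untreated; towards 0, rising growth inhibition; 0, no net growth; 0 to -100, cell death. Compounds scoring below 10 were considered active.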 Active and inactive are the calls of the source.

The subject of the test is SW-620 colon. Nature of the test: NCI-60 one-dose screen, 48 h (100 = growth as untreated, 0 = no growth, -100 = all killed). As to conditions: 10 µM unless noted. The procedure: Growth inhibition of the SW-620 human tumor cell line is measured as a screen for anti-cancer activity. Cells are grown in 96 well plates and exposed to the test compound for 48 hours. Compounds are tested at a single concentration, which is 10^-5 M for most compounds. The reported endpoint is percent growth (GI% or GIPRCNT), where numbers from 0 - 100% represent growth inhibition, and numbers from -100% - 0 represent cell death. For example, a value of 40 represents 60% growth inhibition. A value of 0 means no net growth occurred over the course of the experiment. A value of -40 indicates 40% of cells at the beginning of the experiment died by the end of the experiment. A value of -100 means all cells are dead at the end of the experiment.
NCI-60 Human Tumor Cell Lines Screen was performed using the standard one-dose NCI protocol, which is described in more detail at https://dtp.cancer.gov/discovery_development/nci-60/default.htm.
Compounds with GIPRCNT values below 10 were considered active. Activity score was based on GIPRCNT using the following formula: […]
Score is 0 for GIPRCNT values of 100 or above, 50 for GIPRCNT values of 0, and 100 for GIPRCNT values of -100.
Regarding `Cc1ccc(NC(C(=O)c2ccccc2)c2ccccc2)cc1` (stereo not given), the growth is 67.1% (inactive).
With `CNCCn1c(=O)c2cc(OC)c(OC)cc2c2ccc3cc4c(cc3c21)OCO4` the figure was -47.4% (active); with `OCc1cnc2ccccc2c1NC1CCCCCC1`, 98% (inactive).
Consider `CCN(CC)CCn1c(=O)c2cc(OC)c(OC)cc2c2ccc3cc4c(cc3c21)OCO4`, for which the growth is 26% (inactive).
With `Cc1ccc(/C=C(/C#N)n2nnc3cccc(F)c32)cc1` the figure was 1.87% (active).
Then `NS(=O)(=O)c1ccc(CCN2C(=O)C=CC2=O)cc1`, with 106% (inactive); and `CC(=O)[C@H]1CCC/C=C/[C@@H]2C[C@H](O)C[C@H]2[C@H](O)/C=C/C(=O)O1`, with -33.5% (active).
Then `COc1ccc(N2CCN(c3ccc(NC4=C(Cl)C(=O)c5ncccc5C4=O)cc3)CC2)cc1`, with 15.9% (inactive); and `O=C(Nc1ccc(Cl)cc1)c1cc(NCc2cc(O)ccc2O)ccc1O`, with 89.9% (inactive); and `CCN1Cc2nc3sc(C)c(C)c3c(=O)n2C=C1C`, with 15.6% (inactive).
On to `CC(=O)[C@@H]1CC[C@]2(CO)CC[C@]3(C)[C@H](CC[C@@H]4[C@@]5(C)CCCNC(C)(C)[C@@H]5CC[C@]43C)[C@@H]12`, for which the growth is 103% (inactive).
Then `CCCC/C=N/NC(=S)NCc1ccccc1`, with 96.1% (inactive).
With `Cn1cc(-c2csc(-c3c[nH]c4ccccc34)n2)c2ccnc(Cl)c21` the figure was 41.7% (inactive); with `O=C(Cn1c[n+](CC(=O)c2ccc([N+](=O)[O-])cc2)c2ccccc21)Nc1cccc2cccnc12`, 54.8% (inactive); with `O=C(NCCNc1nccc(-c2c(-c3cccc(F)c3)nc3sccn23)n1)c1ccc(Cl)cc1`, 65.2% (inactive).
`O=C(c1nc2ccccc2[nH]1)C1C(c2ccc(Br)cc2)C2CC3CCCC[C@H]3N2[C@@]12C(=O)Nc1cc(Cl)ccc12` (stereo not given in full): the growth was 31.2% (inactive).
Then `O=C(Cc1ccc(/C=C/C(=O)c2nccs2)cc1)Nc1ccccc1`, with 51.9% (inactive); and `Cc1nn(-c2ccccc2)c(Cl)c1/C=N\N=c1/sc2ccccc2n1C`, with 101% (inactive); and `COC(=O)C(OC(C)=O)C(OC(C)=O)c1ccc(OC)c(OC)c1` (stereo not given), with 118% (inactive).
`O=C(Cc1ccccc1)NNc1nc(Cl)nc(N2CCN(C(c3ccccc3)c3ccccc3)CC2)n1`: the growth was 82.3% (inactive).
With `O=C1c2ccc3c4c(ccc(c24)C(=O)N1CCCNCc1ccccc1Cl)C(=O)N(CCCNCc1ccccc1Cl)C3=O` the figure was -82.7% (active); with `CC(=O)Nc1cccc(-c2ccc3c(c2)NC(=O)/C3=C\c2ccc[nH]2)c1`, 37.9% (inactive).
With `Cc1nc(N)nc(N[C@@H](C)c2nc3cccc(NCc4ccc(C(=O)NO)cc4)c3c(=O)n2-c2ccccc2)n1` the figure was 49.5% (inactive); with `CC(=O)Oc1ccc(/C=N/NC(N)=S)nc1`, 60.9% (inactive).
With `COc1cc2nc(-c3ccc(Cl)cc3)cc(OCCCN3CCCCC3)c2cc1OC` the figure was 40.8% (inactive); with `COC(=O)C1=C(C(=O)ON)C2C=CC1(C(Cc1ccccc1)Nc1ccccc1)O2` (stereo not given), -60% (active); with `O=S(=O)(Nc1ccc(-n2cnc3cc(-c4ccc(O)cc4)ccc32)cc1)c1ccccc1`, 109% (inactive).
`O=C(Nc1ccc(F)cc1)Nc1ccc(NC(=O)c2cc(Cl)nc3ccccc23)cc1`: the growth was 65% (inactive).
With `COc1ccc(C(=O)Cn2c(C(=O)c3ccccc3)nc3ccccc32)cc1` the figure was 10.6% (inactive); with `N#Cc1c(-c2cccc([N+](=O)[O-])c2)nc(SCC(=O)c2ccc(Cl)cc2)[nH]c1=O`, 98.4% (inactive); with `CCCCCCCC(=O)OCC/C=C/C1OC1C1OC(=O)/C=C\C=C\C(=O)N(C(C)=O)C(=O)/C=C(/C)CCC2OC2C1OC(=O)NC(C)=O` (stereo not given), 83.1% (inactive).
Then `CN(C)c1ccc(C2C(C#N)=C(/N=C/c3ccccc3)Oc3c2ccc2ccccc32)cc1` (stereo not given), with 41% (inactive); and `O=C1Nc2cc(-c3cccc([N+](=O)[O-])c3)ccc2/C1=C/c1ccc[nH]1`, with 93.3% (inactive).
With `COc1cc2c(=O)n(CCN)c3c4cc5c(cc4ccc3c2cc1OC)OCO5`, the growth was -75.6% (active).
With `COc1cccc(-c2nc3occn3c2-c2ccnc(NCCCNS(=O)(=O)c3ccc(C(F)(F)F)cc3)n2)c1` the figure was 124% (inactive); with `O=C(/C=C/c1c(-c2ccc(Cl)cc2)nn(-c2ccccc2)c1C(F)(F)F)c1ccc(Cl)cc1`, 104% (inactive); with `COc1ccc(/C=C/C(=O)Nc2cc(/C=C\c3cc(OC)c(OC)c(OC)c3)cc(OC)c2OC)cc1OC`, 35.2% (inactive).
Then `CC(=O)O[C@H]1Cc2c([nH]c3ccccc23)[C@@H](c2ccc(Cl)cc2)N1C(=O)CCNC(C)(C)C`, with 61.1% (inactive); and `CC(C)c1ccc(Nc2ccc3c(OCCCN4CCN(C)CC4)cccc3n2)cc1`, with 4.69% (active); and `CCCCCC(=O)Oc1ccc(/C(=C(/C)Cc2ccc(OC)cc2)c2ccc(OCCCN(C)C)cc2)cc1`, with 82.4% (inactive).
